What all share (parameters): scale not given: direction of the effect not stated beside the values
For assay [1], the target named is Protein translocase subunit SecA (Escherichia coli (strain K12)) (UniProt P10408). In words: Assay to Identify E. coli SecA ATPase Inhibitors. It is filed as functional. Particulars: 30 µM.
The target in assay [2] is T1, Ubiquitin-activating enzyme e1, putative (Leishmania donovani (strain BPK282A1)) (UniProt E9BSI1).
T1 sequence (whole entry): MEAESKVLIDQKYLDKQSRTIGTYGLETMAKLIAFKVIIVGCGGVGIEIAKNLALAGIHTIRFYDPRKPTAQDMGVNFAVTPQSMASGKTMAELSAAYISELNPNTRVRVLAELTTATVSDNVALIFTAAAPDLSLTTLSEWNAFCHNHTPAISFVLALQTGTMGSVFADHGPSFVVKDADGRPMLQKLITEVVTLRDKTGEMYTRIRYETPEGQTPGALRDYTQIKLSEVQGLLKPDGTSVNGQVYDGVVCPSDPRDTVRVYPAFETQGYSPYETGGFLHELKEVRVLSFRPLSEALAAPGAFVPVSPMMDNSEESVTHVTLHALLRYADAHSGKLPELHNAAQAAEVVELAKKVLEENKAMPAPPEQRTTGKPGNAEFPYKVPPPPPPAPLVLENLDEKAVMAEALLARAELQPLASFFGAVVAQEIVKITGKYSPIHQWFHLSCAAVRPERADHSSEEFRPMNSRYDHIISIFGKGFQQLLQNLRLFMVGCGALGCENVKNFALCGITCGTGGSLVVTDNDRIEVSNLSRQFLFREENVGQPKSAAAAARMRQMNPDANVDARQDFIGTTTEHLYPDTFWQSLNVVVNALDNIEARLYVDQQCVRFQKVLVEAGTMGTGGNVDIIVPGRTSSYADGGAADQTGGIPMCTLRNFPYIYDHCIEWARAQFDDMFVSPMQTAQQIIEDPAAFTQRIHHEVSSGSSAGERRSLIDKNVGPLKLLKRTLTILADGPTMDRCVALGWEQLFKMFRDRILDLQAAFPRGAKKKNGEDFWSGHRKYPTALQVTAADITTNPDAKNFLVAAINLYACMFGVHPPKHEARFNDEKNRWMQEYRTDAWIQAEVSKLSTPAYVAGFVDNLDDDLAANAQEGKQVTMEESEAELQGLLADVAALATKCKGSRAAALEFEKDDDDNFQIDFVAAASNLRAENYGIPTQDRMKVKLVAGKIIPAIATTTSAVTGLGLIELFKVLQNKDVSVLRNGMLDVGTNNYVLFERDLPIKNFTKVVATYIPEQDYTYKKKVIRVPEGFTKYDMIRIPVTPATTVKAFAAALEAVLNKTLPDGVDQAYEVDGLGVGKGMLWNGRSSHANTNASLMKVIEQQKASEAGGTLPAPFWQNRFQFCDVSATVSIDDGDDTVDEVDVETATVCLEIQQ
The experiment in a line: Leishmania donovani Ubiquitin Activating Enzyme (LdE1). Conditions: 30 µM. In kind it is functional.

The target in assay [3] is AMP-activated protein kinase, AMPK (Homo sapiens) (UniProt P54646+O43741+P54619+Q9UGJ0+Q9Y478+Q13131+Q9UGI9). The experiment in a line: AMP-dependent Kinase enzyme assay. An in vitro enzyme assay that detects ADP turnover that is directly proportional to AMPK activity. This uses naive AMPK that is activated during the assay with MK-8722. It is filed as functional. Conditions: 30 µM.

The target of assay [4] is Sialic acid-binding Ig-like lectin 9 (Homo sapiens) (UniProt Q9Y336). The experiment in a line: Hs-Siglec9 ALPHAscreen SOP 20170721. Particulars: 10 µM.
For assay [5], the system named is Trypanosoma cruzi. The experiment in a line: Trypanosoma cruzi phosphomannomutase and mannose-1-phosphate guanylyltransferase assay. It is filed as functional. Particulars: 10 µM.
Assay [6] concerns the target T2, Arginase-2, mitochondrial (Homo sapiens) (UniProt P78540).
T2 sequence (whole entry): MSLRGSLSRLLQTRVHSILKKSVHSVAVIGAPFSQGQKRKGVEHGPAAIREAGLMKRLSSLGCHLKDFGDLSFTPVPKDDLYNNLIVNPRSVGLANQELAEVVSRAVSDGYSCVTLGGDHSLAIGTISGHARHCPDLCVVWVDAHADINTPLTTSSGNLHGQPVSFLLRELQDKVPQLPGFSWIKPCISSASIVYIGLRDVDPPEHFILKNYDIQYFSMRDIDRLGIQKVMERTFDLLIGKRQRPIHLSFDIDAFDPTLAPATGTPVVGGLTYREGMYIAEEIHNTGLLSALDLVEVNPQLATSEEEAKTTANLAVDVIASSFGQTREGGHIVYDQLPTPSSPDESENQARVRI
The experiment in a line: in vitro enzyme assay to detect the production of urea directly proportional to the activity of Arginase II. Also: in the data most compounds retested in dose-response had high values. In kind it is functional. Conditions: 33.3 µM.

Assay [7] addresses T3, Proteasome subunit beta (Trypanosoma cruzi) (UniProt O96673).
T3 sequence (whole entry): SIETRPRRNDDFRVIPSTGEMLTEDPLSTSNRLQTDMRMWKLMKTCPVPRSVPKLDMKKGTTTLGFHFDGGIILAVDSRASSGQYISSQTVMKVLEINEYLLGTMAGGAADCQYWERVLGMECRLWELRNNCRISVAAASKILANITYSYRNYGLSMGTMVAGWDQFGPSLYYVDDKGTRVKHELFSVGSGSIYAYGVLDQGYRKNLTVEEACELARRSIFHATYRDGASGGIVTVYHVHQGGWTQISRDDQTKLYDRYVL
In words: Trypanosoma cruzi proteasome chymotrypsin-like activity (TcProtChymo) assay. Also: in the data most compounds retested in dose-response had high values. Particulars: 9.37 µM. It is filed as functional.

The species named for assay [8] is Homo sapiens. The experiment in a line: To identify inhibition of the IFN signalling (Jak-Stat) pathway via expression of an eGFP reporter gene under the control of an IFN-stimulated response element (ISRE) containing MxA promoter. It is filed as functional. Particulars: 30 µM.
In assay [9] the target is T4, Tyrosyl-tRNA synthetase, putative (Trypanosoma cruzi (strain CL Brener)) (UniProt Q4DSP6).
T4 sequence (whole entry): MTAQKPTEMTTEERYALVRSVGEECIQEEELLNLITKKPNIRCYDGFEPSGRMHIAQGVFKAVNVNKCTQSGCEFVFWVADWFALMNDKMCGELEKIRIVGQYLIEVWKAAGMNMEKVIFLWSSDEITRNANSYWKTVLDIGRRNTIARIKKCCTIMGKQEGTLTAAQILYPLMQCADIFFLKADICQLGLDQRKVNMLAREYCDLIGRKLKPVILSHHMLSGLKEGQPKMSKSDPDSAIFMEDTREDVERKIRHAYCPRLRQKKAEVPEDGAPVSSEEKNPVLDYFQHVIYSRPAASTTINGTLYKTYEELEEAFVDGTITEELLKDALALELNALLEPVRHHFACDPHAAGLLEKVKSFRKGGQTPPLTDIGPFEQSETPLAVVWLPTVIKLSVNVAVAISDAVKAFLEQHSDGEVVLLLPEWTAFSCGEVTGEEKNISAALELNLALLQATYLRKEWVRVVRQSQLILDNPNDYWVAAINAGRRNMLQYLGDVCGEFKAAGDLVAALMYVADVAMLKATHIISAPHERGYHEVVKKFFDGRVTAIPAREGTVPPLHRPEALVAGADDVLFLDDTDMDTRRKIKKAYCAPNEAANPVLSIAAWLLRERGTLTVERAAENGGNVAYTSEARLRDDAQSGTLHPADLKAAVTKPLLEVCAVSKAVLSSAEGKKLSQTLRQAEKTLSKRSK
The experiment in a line: Trypanosoma cruzi tyrosyl tRNA synthetase (TcYRS) _High Tyrosine SOP. Also: in the data most compounds retested in dose-response had high values. It is filed as functional. Particulars: 30 µM.

Assay [10] has as its target T4, Tyrosyl-tRNA synthetase, putative (Trypanosoma cruzi (strain CL Brener)). The experiment in a line: Trypanosoma cruzi tyrosyl tRNA synthetase (TcYRS) SOP. In kind it is functional. Conditions: 30 µM.
Assay [11] has as its target Chromo domain-containing protein 1 (Saccharomyces cerevisiae (strain ATCC 204508 / S288c) (Baker's yeast)) (UniProt P32657). The experiment in a line: ScCHD-1 Enzyme Inhibition Assay. Also: in the data most compounds retested in dose-response had high values. In kind it is functional. Particulars: 30 µM.

For some of these results: Results with a measured potency or affinity are listed apart.

Sequence of Chromo domain-containing protein 1 (Saccharomyces cerevisiae (strain ATCC 204508 / S288c) (Baker's yeast)) (P32657 whole entry, the tested form may be a part): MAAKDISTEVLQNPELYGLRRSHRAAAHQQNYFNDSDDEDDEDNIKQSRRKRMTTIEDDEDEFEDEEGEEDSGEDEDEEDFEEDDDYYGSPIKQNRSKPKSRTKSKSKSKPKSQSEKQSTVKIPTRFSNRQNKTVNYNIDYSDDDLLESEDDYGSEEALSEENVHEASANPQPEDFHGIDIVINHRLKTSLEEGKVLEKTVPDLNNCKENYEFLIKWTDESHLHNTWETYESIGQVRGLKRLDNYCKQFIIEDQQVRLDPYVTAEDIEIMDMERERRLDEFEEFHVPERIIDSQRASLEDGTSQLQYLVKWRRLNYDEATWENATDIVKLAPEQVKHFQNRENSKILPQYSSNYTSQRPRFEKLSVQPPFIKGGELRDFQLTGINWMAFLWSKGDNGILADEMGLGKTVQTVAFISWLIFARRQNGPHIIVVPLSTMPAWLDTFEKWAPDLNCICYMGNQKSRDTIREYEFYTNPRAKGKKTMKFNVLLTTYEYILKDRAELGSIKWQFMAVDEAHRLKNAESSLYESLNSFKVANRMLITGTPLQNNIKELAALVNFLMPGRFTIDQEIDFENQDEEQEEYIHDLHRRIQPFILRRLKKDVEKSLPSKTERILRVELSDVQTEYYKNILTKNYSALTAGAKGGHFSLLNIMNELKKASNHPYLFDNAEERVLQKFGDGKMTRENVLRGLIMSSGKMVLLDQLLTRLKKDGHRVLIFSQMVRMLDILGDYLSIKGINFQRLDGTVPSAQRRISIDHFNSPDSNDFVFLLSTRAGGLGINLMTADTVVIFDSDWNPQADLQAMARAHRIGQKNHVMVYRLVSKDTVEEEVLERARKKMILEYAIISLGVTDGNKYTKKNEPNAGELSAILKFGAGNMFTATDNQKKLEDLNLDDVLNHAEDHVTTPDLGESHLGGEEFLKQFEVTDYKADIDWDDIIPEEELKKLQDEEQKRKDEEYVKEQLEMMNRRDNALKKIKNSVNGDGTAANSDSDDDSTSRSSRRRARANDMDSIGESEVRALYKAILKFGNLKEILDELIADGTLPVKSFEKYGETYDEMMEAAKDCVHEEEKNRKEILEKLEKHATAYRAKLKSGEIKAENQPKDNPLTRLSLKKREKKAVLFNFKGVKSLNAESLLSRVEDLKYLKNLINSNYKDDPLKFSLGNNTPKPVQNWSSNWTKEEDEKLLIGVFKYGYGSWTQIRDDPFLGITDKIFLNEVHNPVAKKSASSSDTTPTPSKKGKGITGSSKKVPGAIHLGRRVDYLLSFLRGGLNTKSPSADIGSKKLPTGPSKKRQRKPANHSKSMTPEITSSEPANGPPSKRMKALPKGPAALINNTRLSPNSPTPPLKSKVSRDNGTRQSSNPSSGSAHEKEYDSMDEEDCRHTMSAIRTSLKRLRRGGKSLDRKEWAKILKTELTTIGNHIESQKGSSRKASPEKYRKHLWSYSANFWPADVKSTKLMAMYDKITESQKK
Sequence of Protein translocase subunit SecA (Escherichia coli (strain K12)) (P10408 whole entry): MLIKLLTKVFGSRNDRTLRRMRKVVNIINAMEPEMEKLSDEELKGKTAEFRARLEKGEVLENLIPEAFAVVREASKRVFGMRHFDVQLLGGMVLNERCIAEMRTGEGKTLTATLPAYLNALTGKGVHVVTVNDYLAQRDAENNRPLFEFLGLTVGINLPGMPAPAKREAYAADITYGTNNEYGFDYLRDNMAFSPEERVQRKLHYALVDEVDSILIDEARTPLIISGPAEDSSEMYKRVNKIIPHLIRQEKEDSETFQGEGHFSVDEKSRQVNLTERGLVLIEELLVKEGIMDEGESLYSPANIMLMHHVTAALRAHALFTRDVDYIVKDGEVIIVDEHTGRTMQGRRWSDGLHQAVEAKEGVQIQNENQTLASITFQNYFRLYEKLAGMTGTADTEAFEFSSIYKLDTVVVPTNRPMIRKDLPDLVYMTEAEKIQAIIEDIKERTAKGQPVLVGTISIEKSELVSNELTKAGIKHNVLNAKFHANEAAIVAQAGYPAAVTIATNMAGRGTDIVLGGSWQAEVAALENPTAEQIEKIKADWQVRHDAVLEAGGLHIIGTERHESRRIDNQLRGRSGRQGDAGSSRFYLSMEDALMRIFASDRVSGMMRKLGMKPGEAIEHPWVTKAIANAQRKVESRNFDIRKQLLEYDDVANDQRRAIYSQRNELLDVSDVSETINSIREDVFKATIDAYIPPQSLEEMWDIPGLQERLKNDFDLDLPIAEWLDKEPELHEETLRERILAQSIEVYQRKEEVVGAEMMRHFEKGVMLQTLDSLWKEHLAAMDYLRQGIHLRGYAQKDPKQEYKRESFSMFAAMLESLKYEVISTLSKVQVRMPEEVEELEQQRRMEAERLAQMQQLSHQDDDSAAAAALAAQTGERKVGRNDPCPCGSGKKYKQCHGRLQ
Sequence of Sialic acid-binding Ig-like lectin 9 (Homo sapiens) (Q9Y336 whole entry): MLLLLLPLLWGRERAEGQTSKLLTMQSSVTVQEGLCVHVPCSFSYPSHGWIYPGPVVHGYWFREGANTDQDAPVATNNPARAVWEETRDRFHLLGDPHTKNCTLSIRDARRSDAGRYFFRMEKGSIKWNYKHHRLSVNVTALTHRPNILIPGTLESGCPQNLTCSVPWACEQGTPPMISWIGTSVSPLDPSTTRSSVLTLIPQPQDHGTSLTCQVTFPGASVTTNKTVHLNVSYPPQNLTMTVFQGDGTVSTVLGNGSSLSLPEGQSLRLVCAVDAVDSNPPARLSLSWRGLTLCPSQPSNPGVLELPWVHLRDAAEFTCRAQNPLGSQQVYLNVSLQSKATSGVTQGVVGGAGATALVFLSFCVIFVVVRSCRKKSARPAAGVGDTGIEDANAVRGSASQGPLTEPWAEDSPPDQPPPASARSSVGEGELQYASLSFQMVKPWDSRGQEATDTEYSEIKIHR

For `O=C(CSCC1CC1)N1CCCC(c2nccn2Cc2ccncc2)C1` (stereo unspecified), the Percent Effect in [1] was -2.74%; in assay [2], 15.3%; in assay [3], -12.9%; in [4], 10.9%; in [5], 2.62%; in assay [6], 2.65%. Also, the Percent Effect in assay [7] was 7.37%; in assay [8] it was -2.75%; in [9], 3.16%; in assay [10] it was 10.3%; in assay [11] it was -2.97%.
`O=C(C1CCN(c2snc3ccccc23)CC1)N1CCCCCC1`: the Percent Effect in assay [1] was 1.1%; in assay [2] it was 24.1%; in assay [3], 2.83%; in [4], -3.46%; in [5], -0.923%; in [6], -4.52%. The Percent Effect in [7] is 13.7%; in assay [8] it was 59.6%; in assay [9] it was 5.21%; in assay [10] it was 7.59%; in assay [11], -21.3%.
As to `Cc1cc(N2CCCN(C(=O)Cc3ccc(O)c(Cl)c3)CC2)ccn1`, the Percent Effect in [1] was -3.42%; in assay [2], 13.7%; in assay [3] it was -3.37%; in assay [4] it was 6.51%; in assay [5] it was 2.18%; in [6] it was 0.399%. The Percent Effect in assay [7] was 22.2%; in assay [8], -10.9%; in [9] it was 8.33%; in [10], 18.5%; in assay [11], -1.79%.
Consider `COc1ccc(CNC(=O)NC2CCN(CC(F)F)CC2)cc1C`, for which the Percent Effect in assay [1] is -6.96%; in assay [2], 5.41%; in [3], -0.551%; in [4] it was 14.3%; in assay [5] it was 3.23%; in [6] it was 3.72%. For the same compound, the Percent Effect was 2.15% in assay [7]; -4.85% in [8]; 4.3% in [9]; 13.6% in assay [10]; -4.89% in assay [11].
As to `Cc1cc(C(=O)N2CCCC2Cn2nc(C)cc2C)on1` (stereo unspecified), the Percent Effect is -2.76% in assay [1]; 10.8% in [2]; -7.13% in assay [3]; 13.4% in assay [4]; 3.87% in assay [5]; -7.62% in assay [6]. In addition, the Percent Effect was 4.14% in assay [7]; 8.42% in assay [8]; 5.42% in assay [9]; 18.5% in [10]; -8.04% in [11].
With `O=C(Cc1cccc(F)c1)NCCNCc1cccc(O)c1`, the Percent Effect in assay [1] was -1.42%; in assay [2] it was -5.2%; in assay [3], 13.5%; in assay [4] it was 6.95%; in assay [5], 0.749%; in [6] it was 3.56%. In addition, the Percent Effect in assay [7] is -0.169%; in assay [8] it was 3.07%; in assay [9] it was 8.74%; in assay [10], 12.2%; in assay [11], -4.75%.
In the case of `O=C(CN1CCCCC1Cn1cncn1)NCc1ccccn1` (stereo unspecified), the Percent Effect was -0.608% in assay [1]; 2.53% in assay [2]; -4.5% in assay [3]; -1.76% in assay [4]; -5% in assay [5]; 5.32% in assay [6]. Besides, the Percent Effect in [7] is -6.31%; in assay [8] it was 11%; in assay [9], 4.43%; in assay [10], 3.8%; in [11], -4.29%.
With `CCCc1nnsc1C(=O)NCC1CCN(S(C)(=O)=O)CC1`, the Percent Effect in assay [1] was -4.49%; in [2], 16.4%; in assay [3] it was -9.31%; in assay [4] it was 9.94%; in assay [5], 1.57%; in assay [6], 0.455%. Further, the Percent Effect in assay [7] is 20.1%; in assay [8], 9.73%; in assay [9], 7.53%; in assay [10] it was 17.5%; in assay [11] it was -6.78%.
`CCC(C)CNc1ccc2oc(COC)nc2c1` (stereo unspecified): the Percent Effect in [1] was 7.14%; in assay [2], 32.4%; in assay [3], -44.5%; in assay [4], 7.84%; in assay [5], -5.08%; in [6], 6.67%. For the same compound, the Percent Effect in [7] was 20.9%; in assay [8] it was 42.4%; in assay [9] it was -6.93%; in assay [10], -11%; in assay [11], 4.53%.
Regarding `CCc1cnc(CN(C(C)=O)C2CCN(CCS(C)(=O)=O)C2)o1` (stereo unspecified), the Percent Effect in assay [1] is -2.33%; in assay [2], 6.94%; in assay [3] it was -4.16%; in assay [4], 16.1%; in [5] it was 0.291%; in [6], 9.27%. For the same compound, the Percent Effect in [7] was 13.3%; in [8] it was 10.7%; in assay [9], 4.21%; in [10], 10.3%; in [11], -8.92%.
For the compound `CC(C)CN1Cc2c(C(=O)N(C)C)ncn2-c2ccccc2S1(=O)=O`, the Percent Effect is -3.52% in assay [1]; 5.41% in [2]; -2.12% in assay [3]; -3.11% in [4]; -2.83% in assay [5]; 0.319% in [6]. In addition, the Percent Effect was 11.6% in assay [7]; -4.16% in [8]; 3.24% in assay [9]; 15.4% in assay [10]; 0.625% in [11].

The record behind these values is ChEMBL document CHEMBL3988442, “University of Dundee, Small-Polar-MMV Screening Library” (2021).
